Data as given in article PMC5700166.

These sequences were tested against T1, GST-Co-NF-kB (Capsaspora owczarzaki, UniProt F1ARL5 200-546) (assay: protein-binding microarray (PBM); PBM: ~300 nM protein, 6 mM HEPES pH 7.8, 80 mM KCl, 0.5 mM EDTA, 0.5 mM EGTA, 6% glycerol, 35 ng/ul poly-dIdC, 1% milk, 1 h, room temperature; Ap Aiptasia and Nv Nematostella (sea anemones) / Co Capsaspora / Aq Amphimedon (sponge) / Dm Drosophila / Hu human; RHD is the Rel homology domain; high values mean tight binding). Conditions: dsDNA, one strand shown.
T1 sequence: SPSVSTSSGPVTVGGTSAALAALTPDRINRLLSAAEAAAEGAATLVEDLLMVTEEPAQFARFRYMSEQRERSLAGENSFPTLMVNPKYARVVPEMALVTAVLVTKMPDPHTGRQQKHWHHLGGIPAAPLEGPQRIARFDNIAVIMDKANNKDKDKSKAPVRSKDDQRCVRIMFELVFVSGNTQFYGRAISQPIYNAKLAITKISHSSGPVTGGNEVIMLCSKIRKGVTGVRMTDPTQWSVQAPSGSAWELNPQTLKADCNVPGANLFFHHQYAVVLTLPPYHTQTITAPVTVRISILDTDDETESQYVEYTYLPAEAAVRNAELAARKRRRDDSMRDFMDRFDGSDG
In the case of “CCGATTAACATCATTTCCCTTGATGATGTTAATCGGGTCTTGATTCGCTTGACGCTGCTG”, the binding signal is reported as 1.95 z-score. With “CCGATTAACATCACATCTTTCCCTGATGTTAATCGGGTCTTGATTCGCTTGACGCTGCTG” the binding signal was 3.84 z-score. For “CCGATTAACATCATACAAGGGAGTGATGTTAATCGGGTCTTGATTCGCTTGACGCTGCTG”, the binding signal was 1.46 z-score. “CCGATTAACATCATGCCCGGGAATGATGTTAATCGGGTCTTGATTCGCTTGACGCTGCTG” was tested, and the binding signal was 3.51 z-score. “CCGATTAACATCAAATGTGGGAATGATGTTAATCGGGTCTTGATTCGCTTGACGCTGCTG” was tested, and the binding signal was 3.07 z-score. Work on “CCGATTAACATCAGTACGGGAAATGATGTTAATCGGGTCTTGATTCGCTTGACGCTGCTG” yielded a binding signal of 2.65 z-score. “CCGATTAACATCAGGGAAAAGGATGATGTTAATCGGGTCTTGATTCGCTTGACGCTGCTG” was tested, and the binding signal was 2.73 z-score. In the case of “CCGATTAACATCATGGTGGGAAATGATGTTAATCGGGTCTTGATTCGCTTGACGCTGCTG”, the binding signal is reported as 2.94 z-score. With “CCGATTAACATCAACTGGGAAAATGATGTTAATCGGGTCTTGATTCGCTTGACGCTGCTG” the binding signal was 3.52 z-score. In the case of “CCGATTAACATCACTTTCCCAAATGATGTTAATCGGGTCTTGATTCGCTTGACGCTGCTG”, the binding signal is reported as 2.28 z-score. “CCGATTAACATCAGCTCCCCCCCTGATGTTAATCGGGTCTTGATTCGCTTGACGCTGCTG” was tested, and the binding signal was 5.77 z-score. For “CCGATTAACATCAGGGAAAGGGATGATGTTAATCGGGTCTTGATTCGCTTGACGCTGCTG”, the binding signal was 2.1 z-score. Sequence “CCGATTAACATCAGGGACGGAAATGATGTTAATCGGGTCTTGATTCGCTTGACGCTGCTG” has a binding signal of 2.07 z-score. Work on “CCGATTAACATCAGGGACAAAAATGATGTTAATCGGGTCTTGATTCGCTTGACGCTGCTG” yielded a binding signal of 2.39 z-score.
